CXXC DNA block: qHTS Fluorescence Polarization Assay for Inhibitors of MLL CXXC domain - DNA interaction; Histone-lysine N-methyltransferase 2A (Homo sapiens), Q03164; MLL-CXXC / FITC-HOXA9 DNA fluorescence polarization; Potency, µM (titrated, usually from 115 µM), for inactives: at the highest dose activity change, negative = inhibition, usual class: inhibitors; 290,000 compounds, 0.037% hits; AID 2662, 2010; active means well fitted inhibition curve with a large enough effect in the polarisation, with a control signal flat, not every such curve was filed as active; inconclusive means small, poorly fitted or top-dose-only effect, or effect the other way, or a change in a side signal; inactive means no such curve, though single readings can be large or run the other way; the % refers to the polarisation; further: potency means the concentration at half of the fitted maximal effect
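Steps: dispense CXXC domain solution (7 uM) → pin compounds or unlabeled HOX-A9 DNA control → 5 min ambient → add FLSN-HOX-A9 solution (50 nM) → spin → 30 min ambient → fluorescence polarization. Tris pH 7.5/NaCl/DTT/BSA buffer.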
ERG-DNA inh: qHTS for Small Molecule Inhibitors of the ERG Ets/DNA interaction; Potency, µM (titrated, usually from 76.9 µM), without a hit: at the highest dose FP activity, negative = inhibition, usual class: inhibitors; AID 624246, 2012; fluorescence polarization, His-ERG Ets domain / labelled DNA; 370,000 compounds, 0.028% hits; Transcriptional regulator ERG (Homo sapiens), P11308; active means well fitted inhibition curve with a large enough effect in the polarisation, with a control signal flat; inconclusive means small, poorly fitted or top-dose-only effect, or effect the other way, or a change in a side signal; inactive means no such curve, though single readings can be large or run the other way; the % refers to the polarisation;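 further: polarization taken with two DNA probes labelled with fluorescein and Texas red; potency means the concentration at half of the fitted maximal effect; % of control where 0% means no effect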
Target sequence (P11308 whole entry, looked up, the tested form may be a part): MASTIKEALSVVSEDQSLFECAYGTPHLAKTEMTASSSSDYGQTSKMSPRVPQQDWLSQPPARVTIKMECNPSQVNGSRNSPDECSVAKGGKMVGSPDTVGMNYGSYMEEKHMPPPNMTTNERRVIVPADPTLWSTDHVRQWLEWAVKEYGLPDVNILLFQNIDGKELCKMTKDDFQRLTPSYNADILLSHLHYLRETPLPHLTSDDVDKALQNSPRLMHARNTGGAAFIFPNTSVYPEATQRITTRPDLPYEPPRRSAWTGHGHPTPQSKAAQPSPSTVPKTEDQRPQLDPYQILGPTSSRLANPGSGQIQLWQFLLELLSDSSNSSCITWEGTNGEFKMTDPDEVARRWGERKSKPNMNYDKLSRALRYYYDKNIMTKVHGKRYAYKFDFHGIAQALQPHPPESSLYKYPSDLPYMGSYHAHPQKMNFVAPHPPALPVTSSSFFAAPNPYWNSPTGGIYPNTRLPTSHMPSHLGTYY
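His-tagged ERG Ets domain (1 uM in the protein solution; 300mM KCl, 50mM Tris-HCl, 1mM EDTA, 1mM DTT, pH 7.5) received compound, then a probe mix of 5 nM fluorescein-DNA and 100nM Texas-615-DNA. Fluorescence polarization was read for both dyes.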
Menin MLL FP FL: qHTS Assay for Inhibitors Targeting the Menin-MLL Interaction in MLL Related Leukemias: Competition With Fluorescein Labeled MLL-derived Peptide | 290,000 tested, under 10 active | FP activity change, % at 61.4 µM | AID 1766, 2009 | Fluorescence polarization, fluorescein-MLL peptide displacement from menin; active means well fitted curve in the direction sought with a large enough effect in the polarisation, not every such curve was filed as active; inconclusive means small, poorly fitted or top-dose-only effect, or effect the other way, or a change in a side signal; inactive means no such curve, though single readings can be large or run the other way; the % refers to the polarisation; further: % of control where 0% means no effect
RGS12 GoLoco inh: qHTS Assay for Inhibitors of RGS12 GoLoco Motif Activity (Red Fluorophore); Guanine nucleotide-binding protein G(i) subunit alpha-1 (Homo sapiens), P63096; Gai1:RGS12 GoLoco peptide FP, rhodamine, 10 min; Potency, µM (series often up to 61.6 µM), for the others: at the highest dose activity, negative = inhibition, hits mostly inhibitors; 230,000 compounds, 0.44% hits; active means well fitted inhibition curve with a large enough effect, not every such curve was filed as active; inactive means no such curve, though single readings can be large or run the other way; further: potency means the concentration at half of the fitted maximal effect; on the % scale 0 is the no-effect control and ±100 the full control effect; nearly all actives have a fitted effect of over 30% in size
Menin MLL FP TR: qHTS Assay for Inhibitors Targeting the Menin-MLL Interaction in MLL Related Leukemias: Competition With Texas Red Labeled MLL-derived Mutant Peptide; O00255; Menin + Texas Red MLL mutant peptide, fluorescence polarization; Potency, µM (top dose mostly 61.6 µM), for inactives: top-dose FP activity change, negative = inhibition, most hits filed as inhibitors; 270,000 compounds, 0.23% hits; AID 1768, 2009; active means well fitted inhibition curve with a large enough effect in the polarisation, with a control signal flat, not every such curve was filed as active; inconclusive means small, poorly fitted or top-dose-only effect, or effect the other way, or a change in a side signal; inactive means no such curve, though single readings can be large or run the other way; the % refers to the polarisation; further: potency means the concentration at half of the fitted maximal effect; % of control where 0% means no effect
Numbers without * were called inactive; ? = inconclusive; . = no result shown; ! = a repeat was not active; [ ] = dose if it differs, or a comment. Many of the other results were omitted from the sample, so hits are more common in it than they were.

SMILES	CXXC DNA block	ERG-DNA inh	Menin MLL FP FL	RGS12 GoLoco inh	Menin MLL FP TR
COc1ccc(C[C@@H](N)c2ccc(OC)cc2)cc1	.	.	.	9%[14.2 µM]	.
CCCCC/C=C\C/C=C\C/C=C\C/C=C\CCCC(=O)N(Cc1ccc(O)c(Cl)c1)Cc1ccc(O)c(Cl)c1	.	.	-5	40µM*	-3%
COC(=O)c1c(C)ccc2c(O)c3c(cc12)C(=O)c1c2c(cc(O)c1C3=O)[C@@]1(C)O[C@@](C)(O2)[C@@H](O)[C@H](N(C)C)[C@H]1O	.	.	.	56%[14.2 µM]	.
ClC1=C(Cl)C2(Cl)C3C(Cl)C=CC3C1(Cl)C2(Cl)Cl (configuration not stated)	.	1%	-1	20µM*!	-1%
O=C1c2cccc3cccc(c23)C(=O)N1/N=C/c1c(O)n(-c2ccccc2)c(=O)[nH]c1=O	-2%	-4%	-1	16µM*	-18%
CN1CCN(c2ccccc2N)CC1	2%	-6%	1	25µM*	15%
N[C@H](Cc1ccc2oc3cc(=O)c4ccccc4c-3nc2c1)C(=O)O	.	.	.	3.5µM*	.
CN[C@@H](C)[C@H](O)c1ccccc1	65%	.	1	2µM*	14%
CC[n+]1c(SC)ccc2cc(OC)ccc21	4%	-6%	3	10µM*	3%
N[C@@H](Cc1cc(Br)c(O)c(Br)c1)C(=O)O	-1%	.	8	11µM*!	10%
Cc1ccc(N2C(=O)NC(=O)/C(=C\c3cc(C)n(-c4ccc(C(=O)O)cc4)c3C)C2=O)cc1	11%	43%	18	.	19%
COc1ccc(CCNCc2sccc2C)cc1OC	-8%	3%	5	25µM*	38%
CCOP(=S)(OCC)Oc1ccc([N+](=O)[O-])cc1	.	.	.	5%	.
CNc1ccc2nc3ccccc3[n+](C)c2c1	5%	5µM*	?	.	?
CN(C)C1C(=O)C(C(N)=O)=C(O)[C@@]2(O)C(=O)C3=C(O)c4c(O)cccc4[C@@](C)(O)C3CC12 (some centres not stated)	.	.	?	35µM*	163%
CN1C[C@H](CO)C[C@@H]2c3cccc4[nH]cc(c34)C[C@H]21	-1%	8%	-8	.	-3%
CC(C)(C)c1cc(C#N)cc(Br)c1OP(=O)(Oc1c(Br)cc(C#N)cc1C(C)(C)C)c1ccccc1	.	.	.	2%[14.2 µM]	.
Cc1ccc(O)cc1	.	.	2	-4%	-4%
CCCCCCCSc1cc(OC)c(CCN(C)C)cc1OC	?	4%	1	-1%	7.1µM*
[O-][Cl+2]([O-])O	.	.	.	11µM*	.
CCN(CC)S(=O)(=O)c1ccc(N=Cc2c(O)n(-c3ccccc3)c(=O)[nH]c2=O)cc1	18%	7%	4	-3%	1%
c1ccc(CCN2CCOCC2)nc1	.	.	.	2%[14.2 µM]	.
CN1CC(CO)=C[C@H]2c3cccc4[nH]cc(c34)C[C@H]21	.	.	?	13µM*	-22%
Cc1cc(/C=C2/C(=O)NC(=O)N(c3ccccc3)C2=O)c(C)n1-c1ccc(F)cc1	.	-1%	.	.	.
CCCOC(=O)[C@@H]1[C@@H](C(=O)O)[C@H]2CC[C@@H]1O2	.	.	.	0%[14.2 µM]	.
SMILES	CXXC DNA block	ERG-DNA inh	Menin MLL FP FL	RGS12 GoLoco inh	Menin MLL FP TR
C[C@]12CC[C@@H]3c4ccc(O)c(O)c4CC[C@H]3[C@@H]1CC[C@@H]2O	-1%	0%	-2	-15%	?
[Hg+][c]1ccccc1	15%	.	-2	.	-8%
C[N+]1(C)C2CCC1CC(OC(=O)c1ccco1)C2 (configuration not stated)	-4%	-14%	-3	10µM*	.
O=C(O)C(Oc1nc(=S)[nH]c(=S)[nH]1)(c1ccc(Cl)cc1)c1ccc(Cl)cc1	.	.	.	1%[14.2 µM]	.
COc1cccc2c1C(=O)c1c(O)c3c(c(O)c1C2=O)C[C@](O)(/C(C)=N\O)C[C@@H]3O[C@H]1C[C@H](N)[C@@H](O)[C@H](C)O1	.	.	.	0.63µM*	.
CC(=O)C[C@H](c1ccccc1)c1c(O)c2ccccc2oc1=O	.	.	0	.	-6%
Nc1c(C(=O)Nc2ccc([As](=O)(O)O)cc2)cnc2nnnn12	.	.	.	4%[14.2 µM]	.
CN[C@H](C)[C@H](O)c1ccccc1	12%	-7%	-3	11%	6%
O=C(O)C[C@H]1NCc2cc3ccccc3nc21	.	.	.	3%[14.2 µM]	.
CCOP(=O)(OCC)C(O)c1cccnc1 (configuration not stated)	1%	-14%[15.4 µM]	4	11%	.
C[n+]1c2ccccc2nc2ccc(NCCO)cc21	0%	7.9µM*	?	.	?
Cc1onc(-c2ccccc2Cl)c1C(=O)NCc1ccc2c(c1)cc(C)n2C	1%	25µM*	?	-31%	.
[CH3][Hg][Cl]	.	.	.	25µM*	.
O=C(O)CNC(=O)[C@@H](CS)Cc1ccccc1	.	.	-5[24.8 µM]	-5%[21.6 µM]	-8%[24.8 µM]
CC(=O)O[C@H]1CC[C@H]2[C@@H]3CCC4=C[C@@H](C5SCCS5)[C@H](OC(C)=O)C[C@]4(C)[C@H]3CC[C@@]12C	.	.	.	6%[14.2 µM]	.
O=C(CN1CCCC1)Nc1ccc(Cl)cc1C(=O)c1ccccc1	-15%	13µM*	-2	-20%	-18%
O=C1C=CC(=O)C(Cl)=C1	.	.	-2	1.8µM*	?
CCCCC(CC)COC(=O)CCCCC(=O)OCC(CC)CCCC (configuration not stated)	.	28µM*	.	3%	.
CN1CCN(c2ccc(F)cc2N)CC1	8%	1%	-2	15%	-15%
CCOc1ccc(N=C2SCCCN2C)cc1	8%	3%	6	18µM*	14%
Cc1cc(/C=C2\C(=O)NC(=O)N(Cc3ccccc3)C2=O)c(C)n1-c1ccc(Cl)c(C(=O)O)c1	?	25%	?	26%	36%
c1ccc(CCN2CCCCCC2)nc1	.	.	.	-1%[14.2 µM]	.
O=C(O)[C@H]1[O][Sb][O][C@@H](C(=O)O)C1O (some centres not stated)	.	.	.	4%[14.2 µM]	.
Cc1c([C@@H](C)C2NC[C@H](C)C[C@@H]2O)ccc2c1C[C@@H]1[C@H]2CC=C2C[C@@H](O)CC[C@@]21C (some centres not stated)	.	.	.	4%[14.2 µM]	.
